# Experimental data: PubChem BioAssay (NCATS)
# Where “and” joins values, the source holds several entries; their conditions need not be identical. Equal values may be shown once. Results filed as inconclusive are left out. Calls of active or inactive are those of the source. Unless noted, calls follow the shape of the dose curve; as a rule, active = well fitted curve in the direction sought with a large enough effect; inconclusive = small, poorly fitted or top-dose-only effect, or another doubt; inactive = no such curve, though single readings can be large; an effect the other way counts as inactive or inconclusive.
# Tests used:
# [1] = qHTS Assay for Lipid Storage Modulators (AID 1519; calls by dose curve; as to activity change, negative = inhibition: % is scaled to controls: 0 for no effect and ±100 for the full control effect); conditions: Drosophila S3 cells, BODIPY lipid droplet/cell ratio, laser cytometry, cells loaded with oleic acid
# In short: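 Cells seeded at 5,000 per well were treated with compounds over a concentration series and loaded with oleic acid (400 uM, as added). Lipid droplet fluorescence (488 nm excitation, 500-530 nm channel) was read by laser-scanning cytometry and normalized to 20 uM Triacsin C.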
# [2] = target: Alpha-galactosidase A (Homo sapiens) (UniProt P06280); assay: Counterscreen for Glucocerebrosidase Inhibitors: qHTS Assay for Human alpha-Galactosidase at pH 4.5 (AID 992); conditions: purified enzyme, fluorogenic substrate; series mostly up to 76.9 µM; also: 0% is about no effect
# In short: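 Human enzyme (2 nM) with 80 uM 4-methylumbelliferyl alpha-D-galactopyranoside in 50 mM citric acid, 0.005% Tween-20, pH 4.5, 20 min at room temperature. Compounds 0.7 nM–77 uM; fluorescence Ex 365/Em 440 after pH 10 stop; AC50 from Hill fits.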
# [3] = target: DNA repair nuclease/redox regulator APEX1 (Homo sapiens) (UniProt P27695); assay: qHTS Validation Assay for Inhibitors of the Human Apurinic/apyrimidinic Endonuclease 1 (APE1) (AID 1705;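 also: TAMRA fluorescence gain over two minutes as APE1 cuts a quenched THF abasic duplex; % is scaled to controls: 0 for no effect and ±100 for the full control effect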); conditions: purified APE1 endonuclease activity, fluorescence, titration; series mostly up to 57.1 µM
# In short: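 Activity read as rising fluorescence (598 nm emission, 525 nm excitation) from incision of a TAMRA/BHQ-2 duplex carrying a THF abasic site (50 nM). Compound and enzyme sat 15 min at RT before substrate start; signal change between first and third 60-s reads.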
# [4] = Counterscreen for APE1 Inhibitors: Fluorescent Dye Displacement Validation Assay (AID 1707); conditions: fluorescent dye displacement from DNA; series mostly up to 57.1 µM;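 also: plate controls were ThO with dsDNA and no compound for no effect and ThO without dsDNA for full effect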
# In short: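 Thiazole Orange (250 nM) bound to 50 nM TAMRA-labelled dsDNA with tetrahydrofuran abasic site; displacement by DNA-binding compounds lowers fluorescence. Buffer 50 mM Tris-HCl pH 7.5, 50 mM NaCl, 2 mM MgCl2, 0.01% Tween-20; endpoint read at 480/540 nm.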
# [5] = Cell Viability - LYMP2-010 (AID 981); conditions: LYMP2-010 lymphoblastoid cell viability, qHTS; series mostly up to 92.2 µM; also: potency is read from the fitted curve at half-maximal effect; nearly all actives have a fitted effect of over 55% in size
# In short: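 Acute toxicity is scored as a concentration-dependent loss of cellular ATP in human lymphoblastoid cells after 24 hr compound exposure in complete medium. Tetraoctylammonium bromide is the positive control.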
# [6] = Cell Viability - LYMP2-012 (AID 982); conditions: LYMP2-012 lymphoblastoid cell viability qHTS; series mostly up to 92.2 µM;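 also: cellular ATP by luciferase luminescence where a drop means cytotoxicity; potency is read from the fitted curve at half-maximal effect; cells exposed to compound for one day before reading; nearly all actives have a fitted effect of over 55% in size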
# [7] = Cell Viability - LYMP2-016 (AID 984); conditions: LYMP2-016 lymphoblastoid cell viability, qHTS; series mostly up to 92.2 µM; also: potency is read from the fitted curve at half-maximal effect; nearly all actives have a fitted effect of over 55% in size
# In short: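 Cytotoxicity was scored by luminescent ATP content (CellTiter-Glo) after 24 h compound exposure at 37 C of a human lymphoblastoid line at 2500 cells/well. Concentration-response data were fitted to the Hill equation for AC50.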
# [8] = Cell Viability - LYMP2-018 (AID 985); conditions: LYMP2-018 lymphoblastoid cells, viability (qHTS); series mostly up to 92.2 µM;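 also: potency is read from the fitted curve at half-maximal effect; compound exposure lasted 24 hr at 37 °C; nearly all actives have a fitted effect of over 50% in size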
# In short: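 Acute cytotoxicity is scored as a concentration-dependent drop in intracellular ATP after 24 hr exposure of the lymphoblastoid line in complete culture medium, measured by luciferase luminescence. Potency is expressed as AC50 from Hill modelling.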
# [9] = Cell Viability - LYMP2-022 (AID 987); conditions: LYMP2-022 lymphoblastoid cell viability; series mostly up to 92.2 µM; also: potency is read from the fitted curve at half-maximal effect; nearly all actives have a fitted effect of over 55% in size
# In short: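 Acute toxicity in a human lymphoblastoid line is scored as decreased intracellular ATP after 24 hr compound treatment at 37 C. ATP is measured by CellTiter-Glo luminescence; curves are fitted with the Hill equation to give AC50.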
# [10] = Cell Viability - LYMP2-024 (AID 988); conditions: LYMP2-024 lymphoblastoid cell viability; series mostly up to 92.2 µM; also: potency is read from the fitted curve at half-maximal effect; nearly all actives have a fitted effect of over 60% in size
# In short: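 Acute toxicity is measured as concentration-dependent loss of intracellular ATP in a human lymphoblastoid line treated 24 hours at 37 C. Luciferase luminescence quantifies ATP; AC50 values come from standard Hill-equation modelling.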
# [11] = Cell Viability - LYMP1-002 - Assay at 24 hr (AID 993); conditions: LYMP1-002 lymphoblastoid cells viability; series mostly up to 92.2 µM; also: potency is read from the fitted curve at half-maximal effect
# In short: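 qHTS, LYMP1-002 lymphoblastoid, 24 h cpd, 37 C, CellTiter-Glo ATP luminescence; AC50 via Hill eq.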
# [12] = Cell Viability - LYMP2-008 (AID 980); conditions: LYMP2-008 lymphoblastoid cell viability, qHTS; series mostly up to 92.2 µM; also: potency is read from the fitted curve at half-maximal effect; nearly all actives have a fitted effect of over 60% in size
# In short: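 Acute cytotoxicity is scored as concentration-dependent loss of cellular ATP in a human lymphoblastoid line after 24 hr treatment at 37 C. ATP is quantified by luciferase luminescence.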
# [13] = Cell Viability - LYMP2-020 (AID 986); conditions: series mostly up to 92.2 µM
# In short: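 Acute cytotoxicity in a human lymphoblastoid line is scored as a concentration-dependent fall in cellular ATP after 24 hr at 37 C in complete medium. The positive control is tetraoctylammonium bromide, and potency is given as Hill-fit AC50.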
# [14] = Cell Viability - LYMP2-025 (AID 976); conditions: LYMP2-025 lymphoblastoid cell viability; series mostly up to 92.2 µM; also: potency is read from the fitted curve at half-maximal effect
# In short: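 In qHTS format, LYMP2-025 lymphoblastoid cells in complete culture medium received compound for 24 hr; ATP-based CellTiter-Glo signal gave viability, with AC50 derived by Hill equation.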
# [15] = Cell Viability - LYMP2-002 (AID 977); conditions: LYMP2-002 lymphoblastoid cell viability, qHTS; series mostly up to 92.2 µM; also: potency is read from the fitted curve at half-maximal effect
# In short: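 Human lymphoblastoid LYMP2-002 cells, 2500 per well, exposed to compounds for 24 h at 37 C in complete medium; viability read as intracellular ATP by CellTiter-Glo luminescence, AC50 from Hill fits.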
# [16] = Cell Viability - LYMP2-006 (AID 978); conditions: LYMP2-006 lymphoblastoid cell viability, qHTS; series mostly up to 92.2 µM; also: potency is read from the fitted curve at half-maximal effect; nearly all actives have a fitted effect of over 60% in size
# In short: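 Potency values are Hill-fit AC50s for decreases in intracellular ATP (CellTiter-Glo luminescence). LYMP2-006 lymphoblastoid cells, 2500 per well, were exposed to compound in complete culture medium for 24 hr at 37 C.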
# [17] = Cell Viability - LYMP2-007 (AID 979); conditions: LYMP2-007 lymphoblastoid cell viability; series mostly up to 92.2 µM;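 also: potency is read from the fitted curve at half-maximal effect; cells exposed to compound for 24 h before reading; nearly all actives have a fitted effect of over 60% in size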
# In short: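 Acute toxicity is scored as a concentration-dependent fall in intracellular ATP in human lymphoblastoid cells treated 24 hr at 37 C, measured by luciferase luminescence; Hill-equation modelling yields AC50.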
# [18] = Cell Viability - LYMP2-014 (AID 983); conditions: LYMP2-014 lymphoblastoid cells, viability qHTS; series mostly up to 92.2 µM; also: potency is read from the fitted curve at half-maximal effect; nearly all actives have a fitted effect of over 50% in size
# In short: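 Decrease in intracellular ATP after 24 hr treatment at 37 C, measured by luciferase luminescence, indicated cytotoxicity. Concentration-response data were fitted with the standard Hill equation to give AC50.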
# [19] = Cell Viability - LYMP2-026 (AID 989); conditions: LYMP2-026 lymphoblastoid cell viability, qHTS; series mostly up to 92.2 µM; also: potency is read from the fitted curve at half-maximal effect; nearly all actives have a fitted effect of over 50% in size
# In short: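 Concentration-dependent loss of intracellular ATP in human lymphoblastoid cells after 24 hr at 37 C, quantified by luciferase luminescence. AC50 derived from standard Hill equation.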
# [20] = measured here: cell count channel max response
# [21] = measured here: lipid channel max response
# Sequence of DNA repair nuclease/redox regulator APEX1 (Homo sapiens) (P27695 whole entry, looked up): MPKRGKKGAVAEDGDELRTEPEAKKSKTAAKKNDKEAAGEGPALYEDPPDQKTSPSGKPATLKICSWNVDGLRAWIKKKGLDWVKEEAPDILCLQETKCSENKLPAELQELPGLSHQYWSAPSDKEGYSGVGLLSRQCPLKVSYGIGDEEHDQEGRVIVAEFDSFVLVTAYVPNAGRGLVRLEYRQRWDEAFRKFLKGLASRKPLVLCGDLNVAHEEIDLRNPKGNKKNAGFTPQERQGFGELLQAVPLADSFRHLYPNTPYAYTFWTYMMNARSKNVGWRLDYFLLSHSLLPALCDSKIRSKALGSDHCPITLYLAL
# Sequence of Alpha-galactosidase A (Homo sapiens) (P06280 whole entry, looked up): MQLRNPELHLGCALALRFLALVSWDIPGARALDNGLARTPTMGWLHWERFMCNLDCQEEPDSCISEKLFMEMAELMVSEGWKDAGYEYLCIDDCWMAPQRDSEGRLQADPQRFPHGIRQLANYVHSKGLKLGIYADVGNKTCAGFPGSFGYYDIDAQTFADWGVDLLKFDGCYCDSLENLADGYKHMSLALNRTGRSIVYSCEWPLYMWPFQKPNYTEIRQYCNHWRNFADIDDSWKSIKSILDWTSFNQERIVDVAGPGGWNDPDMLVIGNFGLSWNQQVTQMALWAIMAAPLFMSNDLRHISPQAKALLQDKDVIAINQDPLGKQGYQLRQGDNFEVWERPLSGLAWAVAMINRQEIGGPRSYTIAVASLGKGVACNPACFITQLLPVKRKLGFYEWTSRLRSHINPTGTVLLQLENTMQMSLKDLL
smiles,measurement,setting,value
CCN(CC)C(=O)N1CCN(C)CC1,"activity change, negative = inhibition",[1]; at 25.7 µM (top of the series),-0.935% (inactive)
same,"activity change, negative = inhibition",[1]; at 57.5 µM (top of the series),4.02% (inactive)
same,max response,[1]; [20],-1.64% and 22.2%
same,max response,[1]; [21],2.25% and 24.5%
CC(C)N=C(N)/N=C(\N)Nc1ccc(Cl)cc1,"activity change, negative = inhibition",[1]; at 25.7 µM (top of the series),-2.29% (inactive)
same,max response,[1]; [20],-10.3%
same,max response,[1]; [21],-11.8%
CC(=O)c1ccc2c(c1)N(CCCN1CCC(CCO)CC1)c1ccccc1S2,"activity change, negative = inhibition",[1]; at 25.7 µM (top of the series),-1.72% (inactive)
same,max response,[1]; [20],-5%
same,max response,[1]; [21],-2.93%
CN1CCC(=C2c3ccccc3Sc3ccccc32)CC1,"activity change, negative = inhibition",[1]; at 25.7 µM (top of the series),-2.77% (inactive)
same,"activity change, negative = inhibition",[1]; at 57.5 µM (top of the series),13.8% (inactive)
same,max response,[1]; [20],3.5% and 5.85%
same,max response,[1]; [21],-0.527% and 23.3%
CC(O)(P(=O)(O)O)P(=O)(O)O,"activity change, negative = inhibition",[1]; at 25.7 µM (top of the series),2.54% (inactive)
same,max response,[1]; [20],-3.25%
same,max response,[1]; [21],-0.531%
OCc1ccccc1O,"activity change, negative = inhibition",[1]; at 57.5 µM (top of the series),1.86% (inactive)
same,max response,[1]; [20],-8.44%
same,max response,[1]; [21],0.187%
CN(C(=O)CN(CCO)CC(=O)N(C)C(C)(C)Cc1ccccc1)C(C)(C)Cc1ccccc1,"activity change, negative = inhibition",[1]; at 25.7 µM (top of the series),-12.5% (inactive)
same,"activity change, negative = inhibition",[1]; at 57.5 µM (top of the series),4.59% (inactive)
same,max response,[1]; [20],-9.05% and 8.48%
same,max response,[1]; [21],-21.3% and 13.9%
C[N+]1(CCCCC[N+]2(C)CCCC2)CCCC1,outcome,[2],inactive
same,"activity change, negative = inhibition",[1]; at 25.7 µM (top of the series),-1.41% (inactive)
same,"activity change, negative = inhibition",[1]; at 57.5 µM (top of the series),3.44% (inactive) and 1.51% (inactive)
same,max response,[1]; [20],-13.3% and 5.22% and -4.18%
same,max response,[1]; [21],-15.5% and 11.1% and -3.95%
same,Potency,[3],inactive
same,outcome,[4],inactive
CCCCC1=NC2(CCCC2)C(=O)N1Cc1ccc(-c2ccccc2-c2nn[nH]n2)cc1,"activity change, negative = inhibition",[1]; at 57.5 µM (top of the series),-6.83% (inactive)
same,max response,[1]; [20],15.4%
same,max response,[1]; [21],9.2%
CC(Cc1cccc(C(F)(F)F)c1)NCCOC(=O)c1ccccc1 (stereo not drawn),"activity change, negative = inhibition",[1]; at 57.5 µM (top of the series),-1.3% (inactive)
same,max response,[1]; [20],-3.51%
same,max response,[1]; [21],-2.7%
C=C(CC)C(=O)c1ccc(OCC(=O)O)c(Cl)c1Cl,Potency,[5],39.8 µM (active)
same,Potency,[6],39.8 µM (active)
same,Potency,[7],39.8 µM (active)
same,Potency,[8],39.8 µM (active)
same,Potency,[9],39.8 µM (active)
same,Potency,[10],39.8 µM (active)
same,Potency,[11],inactive
same,"activity change, negative = inhibition",[1]; at 25.7 µM (top of the series),-7.65% (inactive)
same,"activity change, negative = inhibition",[1]; at 57.5 µM (top of the series),1.41% (inactive)
same,max response,[1]; [20],5.62% and 9.96%
same,max response,[1]; [21],-2.15% and 13.8%
Oc1c(Cl)cc(Cl)cc1Sc1cc(Cl)cc(Cl)c1O,Potency,[12],31.6 µM (active)
same,Potency,[5],50.1 µM (active)
same,Potency,[7],39.8 µM (active)
same,Potency,[13],31.6 µM (active)
same,Potency,[11],inactive
same,"activity change, negative = inhibition",[1]; at 57.5 µM (top of the series),0.0363% (inactive)
same,max response,[1]; [20],9.87%
same,max response,[1]; [21],13.2%
Oc1c(I)cc(Cl)c2cccnc12,Potency,[14],inactive
same,Potency,[5],50.1 µM (active)
CC(C)(C)CC(C)(C)c1ccc(OCCOCC[N+](C)(C)Cc2ccccc2)cc1,Potency,[14],39.8 µM (active)
same,Potency,[15],25.1 µM (active)
same,Potency,[16],25.1 µM (active)
same,Potency,[17],25.1 µM (active)
same,Potency,[12],31.6 µM (active)
same,Potency,[5],31.6 µM (active)
same,Potency,[6],20 µM (active)
same,Potency,[18],31.6 µM (active)
same,Potency,[7],31.6 µM (active)
same,Potency,[8],25.1 µM (active)
same,Potency,[13],25.1 µM (active)
same,Potency,[9],15.8 µM (active)
same,Potency,[10],31.6 µM (active)
same,Potency,[19],31.6 µM (active)
same,Potency,[11],50.1 µM (active)
